Experimental data taken from PubChem BioAssay (NCI).
Compounds without any hit were thinned out: in the full panel of roughly 83,000, 20% have a hit.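 Plates (96-well) were seeded with cells, treated with compound at one concentration, and incubated for 48 hours before percent growth was determined.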 A number with no mark means an inactive call. Active and inactive are the calls of the source. The calls were made as follows: active = growth percent below 10; inactive = the rest.

Legend:
Test in all cases: NCI-60 one-dose screen, 48 h (100 = growth as untreated, 0 = no growth, -100 = all killed)
Conditions in all cases: 10 µM unless noted
SR leukemia = system: SR leukemia
RPMI-8226 leukemia = system: RPMI-8226 leukemia
OVCAR-8 ovarian = system: OVCAR-8 ovarian
OVCAR-5 ovarian = system: OVCAR-5 ovarian
OVCAR-4 ovarian = system: OVCAR-4 ovarian
SK-OV-3 ovarian = system: SK-OV-3 ovarian
IGROV1 ovarian = system: IGROV1 ovarian
OVCAR-3 ovarian = system: OVCAR-3 ovarian
HS 578T breast = system: HS 578T breast
NCI/ADR-RES ovarian = system: NCI/ADR-RES ovarian
T-47D breast = system: T-47D breast
BT-549 breast = system: BT-549 breast
MDA-MB-435 melanoma = system: MDA-MB-435 melanoma
SW-620 colon = system: SW-620 colon
HCT-116 colon = system: HCT-116 colon
HCC-2998 colon = system: HCC-2998 colon
KM12 colon = system: KM12 colon
MCF7 breast = system: MCF7 breast

Structure (SMILES)	growth (SR leukemia)	growth (RPMI-8226 leukemia)	growth (OVCAR-8 ovarian)	growth (OVCAR-5 ovarian)	growth (OVCAR-4 ovarian)	growth (SK-OV-3 ovarian)	growth (IGROV1 ovarian)	growth (OVCAR-3 ovarian)	growth (HS 578T breast)	growth (NCI/ADR-RES ovarian)	growth (T-47D breast)	growth (BT-549 breast)	growth (MDA-MB-435 melanoma)	growth (SW-620 colon)	growth (HCT-116 colon)	growth (HCC-2998 colon)	growth (KM12 colon)	growth (MCF7 breast)
CSc1ncc(C)c(Nc2ccc(Cl)cc2)n1	89.9%	102%	104%	112%	99.8%	126%	85.8%	111%	94.9%	98.1%	119%	87.1%	106%	102%	94.2%	113%	100%	–
CC(c1ccc(-n2cccn2)cc1)c1cnc(N2CCc3ccc(C(N)=O)cc3C2)s1 (configuration not stated)	53.5%	34.5%	34.9%	92.8%	42%	68.6%	79.8%	71.5%	100%	32.1%	2.07% (active)	12%	40.4%	97.3%	40.6%	80.9%	68.2%	37%
CSc1nc2sc3cc(Cl)ccc3n2c(=N)c1C#N	56.8%	83.5%	56.9%	107%	45.4%	72.4%	96.7%	101%	24.8%	58.4%	70%	–	96.9%	71.7%	92.9%	86.8%	19.8%	49%
C=C1C(=O)O[C@H]2[C@H]1CC/C(C(=O)NCCCCCCCCNC(=O)/C1=C/CC[C@@]3(C)O[C@H]3[C@H]3OC(=O)C(=C)[C@@H]3CC1)=C\CC[C@@]1(C)O[C@@H]21	20.2%	33.6%	93.4%	97.1%	73.1%	93.5%	63.3%	33.1%	90.5%	103%	28.4%	51%	86.8%	–	29.7%	97.2%	93.1%	37.9%
Cc1cc(C(c2ccccc2)c2ccccc2)ccc1NS(=O)(=O)c1ccccc1	74.7%	71%	101%	114%	98.5%	109%	123%	108%	89.8%	82.8%	85.6%	–	114%	101%	82.1%	104%	97.7%	88.3%
CCCCCCCC/C=C\CCCCCCCC(=O)Oc1cccc2cccnc12	45.9%	297%	89.7%	104%	128%	112%	85.4%	-2.34% (active)	138%	99.1%	54.6%	65.6%	82.9%	59.4%	32.2%	106%	104%	89.4%
CCOC(=O)c1c(C)nc2c(c1N)/C(=C/c1cc(OC)c(OC)c(OC)c1)C(=O)N2c1ccc(OC)cc1	12.4%	-6.44% (active)	37.7%	85.7%	87%	105%	33.6%	42.1%	95.1%	34.7%	73.2%	46.7%	49.5%	–	-0.0724% (active)	95.9%	43.7%	14.6%
COc1cccc(CCC2CCCN(c3cc(C)nc(N)n3)C2)c1 (configuration not stated)	26.7%	18.4%	24.4%	33.9%	52.2%	40.5%	31.3%	11.4%	56.8%	6.21% (active)	45.9%	39.1%	0.575% (active)	30.4%	7.36% (active)	39.4%	20.5%	17.8%
Cc1c(C(=O)O)nnn1-c1nccs1	101%	93%	91.6%	104%	96.7%	90.8%	104%	106%	86.9%	103%	90.4%	96.4%	96.2%	–	89.5%	113%	98.8%	99.6%
CN1C[C@@H](c2ccc(Cl)cc2)[C@]2(NC(=S)N(c3ccccc3)C2=O)[C@@]12C(=O)NC1C=CC(Br)=C[C@H]12 (some centres not stated)	48.2%	29.3%	70.1%	101%	71.6%	77.2%	56%	77.2%	68.4%	64.3%	49.5%	56%	77.4%	–	27.5%	94.9%	78.5%	51.3%
CC(=O)Nc1nccs1	111%	102%	103%	84.3%	117%	98.8%	94.7%	99.6%	91.7%	94.3%	97.7%	112%	106%	–	101%	102%	96%	91.2%
CC(=O)Nc1cccc(C2=CC(c3ccc(C)cc3)n3ncnc3N2)c1 (configuration not stated)	78.8%	73.8%	101%	95.2%	103%	133%	114%	101%	92.8%	97.6%	87.5%	–	112%	–	103%	112%	97.2%	96.9%
CCCCCCNCc1cc(C(C)(C)C)cc(CNCCCCCC)c1O	-52% (active)	-29.8% (active)	-80.2% (active)	-69.9% (active)	-94.8% (active)	-90.5% (active)	-77.5% (active)	-86.6% (active)	-22.1% (active)	-87.6% (active)	-41.6% (active)	-81% (active)	-82.8% (active)	-69.6% (active)	-90.8% (active)	-85.2% (active)	-83% (active)	–
CCN(CC)CCOC(=O)Nc1ccccc1Cl	102%	88.8%	104%	110%	120%	108%	101%	108%	109%	110%	98.6%	81.3%	108%	101%	72.7%	101%	103%	101%
CCc1nc2ccccc2[nH]1	100%	98.9%	101%	110%	112%	105%	130%	119%	94.3%	111%	123%	–	113%	104%	102%	110%	113%	88.7%
Fc1ccc(Nc2ccc3cc(OCCCN4CCOCC4)ccc3n2)cc1F	8.16% (active)	49.5%	66.8%	56.8%	49.4%	72.8%	72.8%	68.1%	40.6%	59.8%	43.5%	68.6%	59.9%	–	47.7%	20%	21.3%	55.7%
CC1=NN(c2cccc(Cl)c2)C(=O)/C1=C\c1cn(CC(O)CN2CCCCC2)c2ccccc12 (configuration not stated)	-8.32% (active)	34.8%	76.6%	83.9%	75.9%	94.6%	49.8%	57.7%	91.1%	75.3%	83.3%	96.1%	1.51% (active)	7.47% (active)	10.2%	–	29.7%	41.1%
